High-throughput results deposited in PubChem BioAssay by National Center for Advancing Translational Sciences (NCATS).
This is one part of a sample in which hits are shown more often than they occur.
Pf Dd2 inh = Plasmodium falciparum Dd2 growth inhibition; P. falciparum Dd2 growth, SYBR Green, 72 h; Potency, µM (highest dose often 28.9 µM), usual class: inhibitors; actives 4.3% (n = 120,000); AID 1347417; active = well fitted inhibition curve with a large enough effect; also: nearly all actives have a fitted effect of over 65% in size
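Readout: SYBR Green fluorescence, 485 nm excitation, 535 nm emission, after ~16 h lysis at 37C. Before that, Dd2-infected red cells (2.5% hematocrit) grew 72 h with compound, 29 uM top final concentration.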
Each line names hits and unclear results; the compound was inactive in the other large screens.

Cc1cccc(Cn2c(SCc3ccc(C(=O)NCc4ccccc4F)cc3)nc3ccncc32)c1	Pf Dd2 inh 11µM
C#CCNC(=O)c1nc(-c2ccc(Cl)nc2)c2ccccn12	none
Cn1nccc1C(=O)N1CCOc2ccc(CN3CCc4ccccc4C3)cc2C1	none
Cn1ccc2c(C(=O)NCCC(N)=O)nc(-c3ccccc3)cc21	none
COc1ccc(NC(=O)C(c2ccc(C)cc2)N(C)C(=O)/C=C\c2ccc3c(c2)OCO3)cc1 (stereo not drawn)	none
COc1ccc(CCNC(=O)C2Cn3cccc3C(=O)N2CC(C)C)cc1OC (stereo not drawn)	none
Fc1cc(F)cc(Cc2nc3nccc(-c4ccco4)n3n2)c1	none
Cc1cc(N2CCN(Cc3nc(-c4cccc(Cl)c4)no3)CC2)cc(C)n1	Pf Dd2 inh 10µM
O=C(Nc1ccc(F)cc1F)C1CCCN1S(=O)(=O)c1cccc2nsnc12 (stereo not drawn)	none
Cc1cc(C)cc(C(=O)N2CCC(Oc3ncccc3C(=O)N(C)C)C2)c1 (stereo not drawn)	none
C[C@@H]1C(=O)O[C@H]2[C@H]1CC[C@@]1(C)Cc3sc(NC(=O)COCC(=O)O)nc3[C@@H](C)[C@H]21	none
COCCc1noc([C@@H]2CN(Cc3ccc4[nH]ccc4c3)C[C@H]2CO)n1	none
CCCCCC(=O)Nc1nc2c(s1)C[C@@H]1[C@](C)(CO)[C@H](O)CC[C@@]1(C)[C@@H]2CC(=O)N[C@@H](CO)CC(C)C	none
O=C(O)CCC(=O)Nc1sc2c(c1C(=O)Nc1ccccc1)CCCCC2	none
CCn1ccc(C(=O)N2CCC(c3nnc(Cn4cncn4)n3C)CC2)n1	none
Cn1c(Cn2cccn2)nnc1C1CC(NC(=O)CN2CCCCCCC2)C1 (stereo not drawn)	none
CCOC(=O)c1c(NC(=O)c2cc3ccccc3c(=O)o2)sc2c1CCC(C)C2 (stereo not drawn)	none
CCc1nc2c(c(-c3ccc(OC)cc3)n1)CCN(Cc1ccsc1)CC2	none
CC1Oc2ccc(NC(=O)c3c(F)cccc3F)cc2CN(Cc2ccccc2F)C1=O (stereo not drawn)	none
O=C(Cc1c[nH]c(=O)[nH]c1=O)N1C[C@@H](CN2CCOCC2)[C@@H](CO)C1	none
CC(=O)N1CCN(C[C@@H]2C=C(C)[C@H](Cc3nnc(-c4ccncc4)o3)C[C@H]2C(C)C)CC1	Pf Dd2 inh 11.2µM
COC(=O)c1cccc(C(=O)N2CCC(Cc3nc(-c4cnccn4)no3)CC2)c1	none
COCCNC(=O)c1nc(-c2ccccc2OC)c2cnccn12	none
COc1ccccc1Nc1ncc2c(n1)CN(C(=O)c1cccc(O)c1)CCN2	none
CCOc1ccc(NC(=O)c2c(NCc3ccc(C)o3)sc3c2CCCCC3)cc1	Pf Dd2 inh 11µM
COCCN1Cc2ccc(Nc3cccnc3)nc2C(C)(C(=O)Nc2cccc(F)c2)C1 (stereo not drawn)	Pf Dd2 inh 8.9µM
CN1CCC(N2CCN(S(=O)(=O)c3ccccc3C(F)(F)F)CC2)C1=O (stereo not drawn)	none
COc1ccc(N2C(=O)[C@@H]3[C@@H](CCN3C(=O)C(C)(C)C)N(Cc3ccccc3)C2=O)cc1	none
O=C(N1CCC(c2nc(C3CCOCC3)no2)C1)C1(c2ccccc2)CC1 (stereo not drawn)	none
Cn1c([C@H]2CCN(S(=O)(=O)c3ccc(F)cc3)C2)nc2ccccc21	none
Cc1nc(-c2ccc(OC3CCN(C(=O)c4cc(C)n(C)n4)C3)cc2)no1 (stereo not drawn)	none
Cc1ccc(-c2cccc(CN3CCN(c4ccc(Cl)nn4)C(=O)C3)c2)c(C)c1	none
COCc1cn([C@H]2CO[C@H]3[C@@H]2OC[C@H]3O)nn1	none
CCC(=O)C1=C(c2ccc(F)cc2)N(C(=O)CC)n2c(nnc2-c2ccc(OC)cc2)S1	Pf Dd2 inh 3.2µM
Cc1ccn2c(Nc3ccc(C(C)C)cc3)c(-c3cccnc3)nc2c1	Pf Dd2 inh 11µM
Cc1cccc(C)c1-c1nc(C(=O)NCc2ccsc2)n2ccccc12	Pf Dd2 inh 8.9µM
Cc1n[nH]c(C)c1CCC(=O)NCC1CCN(c2cc(-c3ccccc3)[nH]n2)CC1	none
C[C@@H]1C(=O)O[C@H]2[C@H]1CC[C@@]1(C)Cc3sc(NC(=O)COc4ccccc4)nc3[C@@H](C)[C@H]21	Pf Dd2 inh 7.08µM
CC(C)n1cc(CN2CCc3n[nH]c(=O)n3CC2)cn1	none
CCOc1ccc(CN2CCc3nc(Nc4ccc(OC)cc4OC)ncc3C2)cc1	none
COCC(=O)N1CCCC(C(=O)NCc2ccc3nsnc3c2)C1 (stereo not drawn)	none
CCc1nc2c(c(-c3ccc(O)cc3)n1)CN(Cc1ccccc1OC)CC2	none
COc1ccc(C(=O)N2CCC[C@H]2c2nc(-c3ccccc3)no2)cc1F	none
O=C(C1CC1)N1CCN2C(=O)NC[C@H]2C1	none
COc1ccc(NC(=O)COc2cccc(-c3nnc4n3CCCC4)c2)cc1OC	Pf Dd2 inh 7.9µM
COc1ccc(N2CC(C(=O)N3CCN(Cc4ccccc4)CC3)NC2=O)cc1 (stereo not drawn)	none
CC(=O)Nc1ccc(CN2CCC(c3nc4ccc(C)cc4c(=O)[nH]3)CC2)cc1	none
Fc1ccc(CN2CC[C@H](c3nnc(-c4ccc(Cl)cc4)o3)C2)cc1	none
O=C(NCCc1ccc(Cl)cc1)c1nc(-c2ccc(Cl)cc2Cl)c2cnccn12	Pf Dd2 inh 4.47µM
